Results taken from PubChem BioAssay (NCI).
Compounds without any hit were thinned out: in the full panel of roughly 83,000, 20% have a hit.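 48-hour exposure, single concentration, 96-well plates; percent growth endpoint where 0 means no net growth. Active: below 10.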 Values without a mark were called inactive. Calls of active or inactive are those of the source.

System: MDA-MB-231 breast
Test: NCI-60 one-dose screen, 48 h (100 = growth as untreated, 0 = no growth, -100 = all killed)
Settings: 10 µM unless noted

Going from `COc1cccc2cc(-c3nc(C4CCC(C(=O)O)CC4)n4ncnc(N)c34)[nH]c12` (centres undefined) to `CNC(=O)CN1CCC(Oc2cc3c(Nc4cccc(Cl)c4F)ncnc3cc2OC)CC1`, the growth rises from 19.2% to 43.6%.

First: C[C@@H](Oc1cc(-n2cnc3ccc(CN4CCN(C)CC4)cc32)sc1C(N)=O)c1ccccc1C(F)(F)F
Second: COc1cc(N2CCC(N3CCN(C)CC3)CC2)ccc1Nc1ncnc(Nc2ccccc2S(=O)(=O)C(C)C)n1
The growth of the first is lower: 27.2% for the first, 95.9% for the second.

Going from `Oc1ccc(C(c2ccc(O)cc2)C(Cl)(Cl)Cl)cc1` to `COc1ccc(Cc2cc(-c3ccccc3C)n[nH]c2=O)cc1`, the growth falls from 98.2% to 84.6%.

Compared with `C[C@H](NC(=O)c1c(N)nn2cccnc12)c1cc2cccc(C#Cc3cnn(C)c3)c2c(=O)n1-c1ccccc1`, `CC[C@H](Nc1ncnc2nc[nH]c12)c1nc2cccc(F)c2c(=O)n1-c1ccccc1` is higher in growth: 37.8% for the first, 89.1% for the second.

First: COc1cc(CCc2cc(NC(=O)c3ccc(N4C[C@@H](C)N[C@@H](C)C4)cc3)n[nH]2)cc(OC)c1
Second: COc1cc2ncnc(Oc3cccc(NC(=O)Nc4cc(C(C)(C)C(F)(F)F)on4)c3)c2cc1OC
The growth of the first is higher: 44.2% for the first, 10.7% for the second.

First: Cc1oc2c(C(=O)N/N=C\c3ccc(O)cc3O)c[nH]c2c1C
Second: CC(C)Nc1cc(-c2c[nH]c(C(=O)N[C@H](CO)c3cccc(Cl)c3)c2)c(Cl)cn1
The growth of the first is higher: 30.3% for the first, 20.1% for the second.

Compared with `CCCCCc1ccc(C)cc1OC(=O)CCl`, `C#Cc1cccc(Nc2ncnc3cc(OCCOC)c(OCCOC)cc23)c1` is lower in growth: 110% for the first, 67% for the second.

First: COc1cc(Nc2ncc3c(n2)-c2ccc(Cl)cc2C(c2c(F)cccc2OC)=NC3)ccc1C(=O)O
Second: CNC(=O)c1cc(Oc2cccc3nc(Nc4ccc(Oc5ccccc5)cc4)ccc23)ccn1
The growth of the first is lower: 69.6% for the first, 71.6% for the second.

Going from `CN1CCN(CCOc2cc(OC3CCOCC3)c3c(Nc4c(Cl)ccc5c4OCO5)ncnc3c2)CC1` to `COc1cc2c(cc1OCCCN1Cc3ccc(OCCCCC(=O)N4CCC(CCN5CCCC5)CC4)cc3C1)N=C(N)C21CCCC1`, the growth rises from 61.3% to 87.1%.

Compared with `Nc1nc(Nc2ccccc2)c(C=Nc2ccccc2)c(=O)[nH]1`, `COc1ccc(Nc2ncccc2NC(=O)c2cn(Cc3cccc(Oc4ccccc4)c3)nn2)cc1` is lower in growth: 104% for the first, 87.1% for the second.

Going from `Cc1[nH]n(C(N)=S)c(=O)c1N=Nc1ccc(S(=O)(=O)Nc2ccncn2)cc1` to `O=C(COc1ccc(/C=C2\Cc3ccc(Cl)cc3C2=O)cc1)Nc1nccs1`, the growth rises from 84.7% to 92.2%.

First: O=C(c1ccc(/C=C/c2n[nH]c3ccccc23)cc1)N1CCNCC1
Second: O=C1NC(=O)[C@@H](c2cn3c4c(cccc24)CCC3)[C@@H]1c1c[nH]c2ccccc12
The growth of the first is lower: 27.1% for the first, 34.1% for the second.

Going from `O=C(O)C1(Cc2cccc(Nc3nccs3)n2)CCC(Oc2cccc(Cl)c2F)CC1` (centres undefined) to `CNC(=O)c1nn(C)c2c1C(C)(C)Cc1cnc(Nc3ccc(N4CCN(C)CC4)cc3)nc1-2`, the growth falls from 77.5% to 14.7%.

Compared with `Cc1cc(O)cc(-c2c(-c3ccnc(-c4cccnc4)c3)cnn2C)c1`, `Cc1nn(-c2ccccc2)c2c1N=c1s/c(=C\c3cn(-c4ccccc4)nc3-c3ccc(Cl)cc3)c(=O)n1C(C)N2` (centres undefined) is higher in growth: 60.2% for the first, 78.5% for the second.

Compared with `C=CCN(/C=C1/C(=O)O[C@H](COC)[C@@]2(C)C1=C(O)C(=O)C1=C2[C@H](OC(C)=O)C[C@]2(C)C(=O)CC[C@@H]12)CC=C`, `CC(C)[C@@H]1CC[C@@H]2[C@@H]1[C@H](OC(=O)/C=C/c1ccccc1)[C@]1(C(C)C)C[C@@H](OC(=O)CO)[C@@]2(C)O1` is higher in growth: 42% for the first, 77.7% for the second.

`C/C=C/C=N/NC(=S)Nc1ccccc1` showed a growth of 89.9%.

With `CNC(=O)c1cc(Oc2ccc3nc(NC(=O)Nc4ccc(Cl)c(C(F)(F)F)c4)sc3c2)ccn1` the growth was 4.76% (active).
With `CN1CC[C@@H](c2c(O)cc(O)c3c(=O)cc(-c4ccccc4Cl)oc23)[C@@H]1CO` the growth was 6.99% (active).
In the case of `COCCN1CCN(Cc2ccc(-c3n[nH]c4c3C(=O)c3c(NC(=O)NN5CCOCC5)cccc3-4)cc2)CC1`, the growth is reported as -18.1% (active).
For `CN(c1ncccc1CNc1nc(Nc2ccc3c(c2)CC(=O)N3)ncc1C(F)(F)F)S(C)(=O)=O`, the growth was 3.93% (active).
With `Cc1c(CN2CCN(C(=O)[C@H](C)O)CC2)sc2c(N3CCOCC3)nc(-c3cnc(N)nc3)nc12` the growth was 7.09% (active).
For `CN1CCN(c2ccc(C(=O)Nc3n[nH]c4ccc(Cc5cc(F)cc(F)c5)cc34)c(NC3CCOCC3)c2)CC1`, the growth was -68.7% (active).
For `Cc1cc(-c2cc(O)ccc2Cl)cc2nnc(Nc3ccc(OCCN4CCCC4)cc3)nc12`, the growth was -80.5% (active).
In the case of `Cc1ncc(-c2ccnc(Nc3ccc(S(C)(=O)=O)cc3)n2)n1C(C)C`, the growth is reported as -8.39% (active).
